From PubChem BioAssay
Shown are actives, neighbours in structure and some others; about 4.6% of the full set was active somewhere.
D1 antag – antagonists of human D1 dopamine receptor. P21728. HEK293 TREx D1 cells, calcium flux, dopamine EC80; active compounds read low. activity change, negative = inhibition, % at 10 µM. 360,000 tested, 3.2% active; in the data active = activity change below about -30%; note: % is set by controls: 0 for no effect and ±100 for the full control effect
Target sequence (P21728 whole entry, looked up): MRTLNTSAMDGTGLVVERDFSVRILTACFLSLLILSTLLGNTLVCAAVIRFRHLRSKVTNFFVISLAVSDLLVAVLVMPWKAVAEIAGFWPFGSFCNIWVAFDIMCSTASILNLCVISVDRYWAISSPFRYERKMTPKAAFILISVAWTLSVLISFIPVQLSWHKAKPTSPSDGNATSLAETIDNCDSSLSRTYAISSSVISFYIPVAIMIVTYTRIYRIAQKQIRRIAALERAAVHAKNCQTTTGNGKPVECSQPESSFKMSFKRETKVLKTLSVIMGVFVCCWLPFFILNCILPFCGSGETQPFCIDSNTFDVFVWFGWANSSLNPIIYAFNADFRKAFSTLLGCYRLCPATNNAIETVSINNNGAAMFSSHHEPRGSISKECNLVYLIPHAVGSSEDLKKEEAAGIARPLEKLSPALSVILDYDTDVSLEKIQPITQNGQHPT
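After overnight tetracycline induction at 30 C, force-coupled D1 HEK293 cells took up a no-wash calcium dye at room temperature. Compounds were added and monitored 180 s, and the response to EC80 dopamine was then recorded.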
TRHR agonist – activates the human TRH receptor; 360,000 tested, 0.18% active; AID 493084; activation, % at 2 µM; TRHR cells, calcium flux fluo-8, FDSS agonist mode; note: 0% is about no effect
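Agonist-mode FDSS calcium read (Ex 480/Em 530, 1 s cycles) in 1536-well TRHR cells with fluo-8 dye, after 10-cycle baseline and 23 nL compound addition; TRH at EC20 (10 nM final) added afterwards for the enhancer phase.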
TRHR enhancer – allosteric enhancers of human TRH receptor. P34981. AID 493056. TRHR cells, fluo-8 calcium fluorescence, EC20 TRH enhancement. enhancement, % at 2 µM. 360,000 tested, 0.66% active; in the data active = enhancement above about 30%; note: 0% is about no effect
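Enhancer read-out: after compound pinning and an initial kinetic agonist-mode read, an EC20 of TRH (10 nM final) was injected and fluo-8 calcium signal (Ex 480/Em 530) followed at 1 s/cycle for 100 cycles in TRHR-expressing cells.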
D1 PAM – potentiators of human D1 dopamine receptor; potentiation, % at 10 µM; 360,000 tested, 0.036% active; HEK293 TREx D1 cells, calcium flux, dopamine EC20 potentiation; P21728; AID 504651; in the data active = potentiation above about 30%; note: 0% is about no effect
D1 ag – activates the human D1 dopamine receptor | P21728 | HEK293 T-REx D1 cells, calcium flux, agonist mode | activation, % at 2 µM | 360,000 tested, 1% active; note: 0% is about no effect
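Tetracycline-induced HEK293 TREx D1 cells, force-coupled to calcium signalling, were dye-loaded with a no-wash calcium kit. Compound was pin-added after a 10 s baseline. Fluorescence was read kinetically at 1 cycle/s for 180 s, with calcium rises flagged as agonism.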
Active calls of the source: *. Cut-off read from the data, not from the text of the source, unless noted: active = activation above about 30%; inactive = the rest.

`COCCNC(=S)N(CCc1c(C)[nH]c2ccc(Cl)cc12)Cc1cccnc1` gave D1 antag 5.6, TRHR agonist 1.6, TRHR enhancer -11.5, D1 PAM -4.3 and D1 ag 9.1.
Screening Cc1cc(C(F)(F)F)nn1Cc1n[nH]c(=S)n1-c1cccc(Cl)c1 returned D1 antag -32.0*, TRHR agonist 0.0, TRHR enhancer -2.8, D1 PAM -3.8 and D1 ag 2.6.
Screening O=[N+]([O-])c1ccc(CS(=O)(=O)N2CCN(c3ccccc3)CC2)cc1 returned D1 antag -30.2*, TRHR agonist 0.7, TRHR enhancer -3.5 and D1 ag 9.2.
Screening COC(=O)c1ccc(OC)c(Cn2c(=O)n(-c3cccc(Cl)c3)c(=O)c3c4c(sc32)CN(C(C)=O)CC4)c1 returned D1 antag -39.8*, TRHR agonist -0.4, TRHR enhancer 1.9, D1 PAM -0.3 and D1 ag 12.4.
`COc1ccccc1/C=C/CN1CCN(c2ccccc2)CC1` gave D1 antag -53.7*, TRHR agonist -0.1, TRHR enhancer -0.2, D1 PAM -8.5 and D1 ag 2.4.
`CC1CC(N(C(=O)c2ccc(Cl)cc2)c2ccccc2)c2ccccc2N1C(=O)c1ccco1` (stereo unspecified) gave D1 antag -45.8*, TRHR agonist 0.0, TRHR enhancer -11.6, D1 PAM -6.3 and D1 ag 1.6.
Screening CCOC(=O)c1sc2nc(CSc3ccccc3)nc(NCCN(C)C)c2c1C returned D1 antag -20.4, TRHR agonist -1.5, TRHR enhancer -11.6, D1 PAM -10.3 and D1 ag 50.4*.
For CC(C)[C@H](NC(=O)N1CC(=O)Nc2ccccc21)C(=O)N[C@@H](C(=O)O)c1ccccc1 the results were D1 antag -10.3, TRHR agonist 0.2, TRHR enhancer -3.3, D1 PAM -3.2 and D1 ag 4.3.
`O=C(c1c[nH]c2ccccc12)C(Cl)c1ccccc1` (stereo unspecified) gave D1 antag -38.9*, TRHR agonist -1.9, TRHR enhancer 5.1, D1 PAM -0.7 and D1 ag 18.2.
Screening Cc1cccc(NC(=O)CSc2nccn2-c2cccc(Cl)c2)c1C returned D1 antag -0.2, TRHR agonist -0.6, TRHR enhancer 2.0, D1 PAM -4.8 and D1 ag 0.7.
For Nc1nc(NCCO)nc(N2CCCCCC2)c1[N+](=O)[O-] the results were D1 antag -1.0, TRHR agonist 0.4, TRHR enhancer 4.3, D1 PAM 0.9 and D1 ag 3.4.
Screening CCn1cc(C(=O)NC(C)C2CC3CCC2C3)cn1 (stereo unspecified) returned D1 antag -11.9, TRHR agonist 1.3, TRHR enhancer 31.1*, D1 PAM 0.9 and D1 ag 3.0.
COc1ccc(C(=O)NCc2cc(C)nc3ccccc23)cc1OC was read as D1 antag -8.3, TRHR agonist -0.1, TRHR enhancer 1.5, D1 PAM 4.6 and D1 ag 7.3.
Screening CCc1cc2c(=O)n(Cc3ccco3)c(SCC(=O)NC3CCS(=O)(=O)C3)nc2s1 (stereo unspecified) returned D1 antag 7.6, TRHR agonist 0.3, TRHR enhancer 2.1, D1 PAM -5.2 and D1 ag 0.0.
For CCOC(=O)c1ccc(NC(=O)c2cc3c(=O)n(C)c4ccccc4c3n2C)cc1 the results were D1 antag 0.9, TRHR agonist 0.0, TRHR enhancer -2.9, D1 PAM -1.6 and D1 ag 0.8.
`COc1ccc(CCN(C)Cc2ccc(OCc3ccccc3)c(OC)c2)cc1OC` gave D1 antag -41.5*, TRHR agonist 0.0, TRHR enhancer 6.1, D1 PAM -12.5 and D1 ag 86.8*.
For COc1ccc(-n2cc(CNCCc3ncc(C)[nH]3)c(-c3ccccc3Cl)n2)cc1 the results were D1 antag 1.8, TRHR agonist 0.2, TRHR enhancer 16.4, D1 PAM 2.8 and D1 ag 2.1.
O=C(Nc1ccc2c(c1)C(=O)NC2=O)c1cc(Cl)ccc1Cl was read as D1 antag -31.0*, TRHR agonist -1.9, TRHR enhancer 2.6, D1 PAM -5.5 and D1 ag 0.6.
CC1CN(c2ccc(NC(=O)c3ccco3)cc2C(=O)O)CC(C)O1 (stereo unspecified) was read as D1 antag -25.1, TRHR agonist 0.4, TRHR enhancer 30.1*, D1 PAM -6.6 and D1 ag 1.6.
For O=C(Nc1cccnc1)C1COc2ccccc2O1 (stereo unspecified) the results were D1 antag -7.7, TRHR agonist -1.2, TRHR enhancer 9.8, D1 PAM -7.9 and D1 ag 6.2.
For COc1ccc(N2CCN(CC(=O)NCc3ccc(Cl)cc3)CC2)cc1 the results were D1 antag -1.9, TRHR agonist -0.5, TRHR enhancer 1.5, D1 PAM -5.0 and D1 ag 2.7.
`COc1ccc(-c2c(C)nn3c(C(F)(F)F)cc(C)nc23)cc1OC` gave D1 antag -56.4*, TRHR agonist 0.6, TRHR enhancer -0.4, D1 PAM 1.2 and D1 ag 2.2.
For CCOC(=O)C1=C(c2ccccc2)N=c2s/c(=C\c3ccco3)c(=O)n2C1c1cccs1 (stereo unspecified) the results were D1 antag -5.8, TRHR agonist 1.5, TRHR enhancer 5.6, D1 PAM -3.8 and D1 ag 1.0.
Screening COc1ccc(NC(=O)COC(=O)CC2CC3CCC2C3)c([N+](=O)[O-])c1 (stereo unspecified) returned D1 antag -96.6*, TRHR agonist 0.0, TRHR enhancer 3.4, D1 PAM -1.6 and D1 ag 3.6.
For Cc1noc(C)c1CSc1nc2ccccc2[nH]1 the results were D1 antag 5.5, TRHR agonist 0.4, TRHR enhancer 1.5, D1 PAM -4.2 and D1 ag -0.3.
Screening Cc1cc(C)c(NC(=O)CN2CCN(C)CC2)c(C)c1 returned D1 antag -3.8, TRHR agonist -0.8, TRHR enhancer 32.4* and D1 ag 1.3.
Screening CC/C(=N\NC(=O)c1ccncc1)C12CC3CC(CC(C3)C1)C2 returned D1 antag -3.6, TRHR agonist -0.2, TRHR enhancer -8.4, D1 PAM 4.0 and D1 ag 1.0.
`Cc1ccc(NC(=O)Cn2c(=O)cnc3ccccc32)cc1S(=O)(=O)N1CCCCC1` gave D1 antag -8.1, TRHR agonist 0.3, TRHR enhancer -3.5, D1 PAM -5.8 and D1 ag 4.7.
Screening CCOc1cc(C2C(C#N)=C(N)OC3=C2C(=O)CC(C)(C)C3)cc([N+](=O)[O-])c1O (stereo unspecified) returned D1 antag 9.9, TRHR agonist -0.2, TRHR enhancer -4.3, D1 PAM -2.5 and D1 ag 4.2.
